{"source": "the antibiotic and cytotoxicity screens of Wong et al. (2023)", "note": "About 1,500 (3.8%) of roughly 39,000 compounds were called active. This excerpt belongs to a sample that is enriched for actives."}
{"system": "HSkMC (human skeletal muscle cells)", "experiment": "cytotoxicity call (relative viability < 0.9)", "conditions": "10 µM"}
{"smiles": "O=C(N/N=C/[C@H](O)[C@@H](O)[C@H](O)[C@H](O)CO[C@H]1O[C@H](CO)[C@H](O)[C@H](O)[C@H]1O)c1ccccn1", "cytotoxicity call": "inactive"}
{"smiles": "Cc1cc(C(=O)Nc2cccc3c2O[C@H](CN(C)S(=O)(=O)c2ccccc2)[C@H](C)CN([C@@H](C)CO)C3=O)n(C)n1", "cytotoxicity call": "inactive"}
{"smiles": "C[C@@H]1CN([C@H](C)CO)C(=O)Cc2cc(NC(=O)Nc3ccc(C(F)(F)F)cc3)ccc2O[C@@H]1CN(C)Cc1ccc(Cl)c(Cl)c1", "cytotoxicity call": "active"}
{"smiles": "COc1ccc(NC(=O)N(C)C[C@H]2Oc3ccc(NC(=O)C4CC4)cc3C(=O)N([C@H](C)CO)C[C@H]2C)cc1", "cytotoxicity call": "inactive"}
{"smiles": "COc1ccccc1CN(C)C[C@@H]1OCc2ccccc2-c2c(n(C)c3ccccc23)C(=O)N([C@@H](C)CO)C[C@@H]1C", "cytotoxicity call": "inactive"}
{"smiles": "C[C@H](CO)N1C[C@H](C)[C@@H](CN(C)Cc2ccc(Cl)c(Cl)c2)Oc2ccc(NC(=O)CCC(F)(F)F)cc2CC1=O", "cytotoxicity call": "inactive"}
{"smiles": "C=CCC[C@H](Cc1ccc(F)cc1)C(=O)O[C@H](CNC(=O)[C@@H](CC=C)CC(=O)N[C@@H](CO)Cc1ccccc1)c1ccccc1", "cytotoxicity call": "inactive"}
{"smiles": "Cc1ccc(S(=O)(=O)Nc2ccc3c(c2)C(=O)N([C@H](C)CO)C[C@H](C)[C@H](CN(C)S(=O)(=O)c2ccc(F)cc2)OCCCC[C@H](C)O3)cc1", "cytotoxicity call": "inactive"}
{"smiles": "Cn1nc(CN2CCCC2=O)c2c1CN(C(=O)CO)C2", "cytotoxicity call": "inactive"}
{"smiles": "CN1C(=O)c2cc(NC(=O)c3ccc(F)c(F)c3)ccc2OC[C@@H]2O[C@H](CC(=O)N3CCOCC3)CC[C@@H]21", "cytotoxicity call": "inactive"}
{"smiles": "C[C@@H]1CN([C@@H](C)CO)C(=O)c2cccc(NC(=O)CCCCCC(=O)Nc3ccccc3N)c2O[C@@H]1CN(C)Cc1ccccc1", "cytotoxicity call": "inactive"}
{"smiles": "C[C@H]1CN([C@@H](C)CO)C(=O)c2c(c3ccccc3n2C)-c2ccccc2CO[C@@H]1CN(C)C(=O)NC1CCCCC1", "cytotoxicity call": "inactive"}
{"smiles": "C[C@@H]1CN([C@@H](C)CO)C(=O)Cc2cc(NC(=O)Nc3ccc(C(F)(F)F)cc3)ccc2O[C@H]1CN(C)Cc1ccc2c(c1)OCO2", "cytotoxicity call": "inactive"}
{"smiles": "C[C@@H]1CCCCO[C@H](CN(C)C(=O)Nc2cccc3ccccc23)[C@@H](C)CN([C@@H](C)CO)C(=O)c2cc(NC(=O)c3ccncc3)ccc2O1", "cytotoxicity call": "active"}
{"smiles": "C[C@@H]1CCCCO[C@@H](CN(C)C(=O)Nc2cccc3ccccc23)[C@@H](C)CN([C@@H](C)CO)C(=O)c2cc(NC(=O)Nc3ccc(C(F)(F)F)cc3)ccc2O1", "cytotoxicity call": "active"}
{"smiles": "Cc1ccc(S(=O)(=O)Nc2ccc3c(c2)C(=O)N([C@@H](C)CO)C[C@@H](C)[C@H](CN(C)C(=O)Nc2ccc(F)cc2)OCCCC[C@@H](C)O3)cc1", "cytotoxicity call": "inactive"}
{"smiles": "O=C1O[C@H](c2ccccc2)[C@H](c2ccccc2)N2[C@H]1[C@@H](C(=O)O)[C@]1(C(=O)Nc3ccc(C#CC4=CCCCC4)cc31)[C@H]2c1ccccc1OCCO", "cytotoxicity call": "inactive"}
{"smiles": "Cc1noc(C)c1NC(=O)Nc1cccc2c1O[C@@H](CN(C)C(=O)Nc1ccc(C(F)(F)F)cc1)[C@H](C)CN([C@H](C)CO)C2=O", "cytotoxicity call": "inactive"}
{"smiles": "CO[C@H]1CN(C)C(=O)c2cc(NC(=O)NC(C)C)ccc2OC[C@H](C)N(Cc2ccc(-c3ccccn3)cc2)C[C@@H]1C", "cytotoxicity call": "inactive"}
{"smiles": "C[C@H]1CCCCO[C@H](CN(C)C(=O)Nc2ccc(F)cc2)[C@@H](C)CN([C@@H](C)CO)C(=O)c2cc(NC(=O)CCC(F)(F)F)ccc2O1", "cytotoxicity call": "inactive"}
{"smiles": "C[C@H]1CN([C@@H](C)CO)C(=O)c2cccc(NC(=O)C3CCCCC3)c2O[C@@H]1CN(C)Cc1ccc(Cl)c(Cl)c1", "cytotoxicity call": "inactive"}
{"smiles": "C=CCNC(=O)[C@H]1[C@@H]2C(=O)O[C@@H](c3ccccc3)[C@@H](c3ccccc3)N2[C@@H](c2ccccc2OCCO)[C@]12C(=O)N(C(=O)OCCOC)c1ccc(C#CC3(O)CCCCCC3)cc12", "cytotoxicity call": "inactive"}
{"smiles": "CC(C)NC(=O)N(C)C[C@@H]1Oc2ccc(NC(=O)Cc3ccccc3)cc2C(=O)N([C@@H](C)CO)C[C@@H]1C", "cytotoxicity call": "inactive"}
{"smiles": "CS(=O)(=O)CCNCc1ccc(-c2ccc3ncnc(Nc4ccc(OCc5cccc(F)c5)c(Cl)c4)c3c2)o1", "note": "[listing 1 of 2 here]", "cytotoxicity call": "active"}
{"smiles": "COC(=O)CCC(C)C1CCC2C3C(O)CC4CC(O)CCC4(C)C3CC(O)C12C", "note": "(configuration not stated)", "cytotoxicity call": "inactive"}
{"smiles": "COc1ccccc1CNC(=O)C[C@H]1C[C@H]2c3cc(NC(=O)C4CCOCC4)ccc3O[C@H]2[C@@H](CO)O1", "cytotoxicity call": "inactive"}
{"smiles": "C[C@H](CO)N1C[C@H](C)[C@@H](CN(C)C(=O)CN(C)C)Oc2cc(-c3cncnc3)ccc2S1(=O)=O", "cytotoxicity call": "inactive"}
{"smiles": "C[C@H](CO)N1C[C@H](C)[C@@H](CN(C)Cc2ccc(C(F)(F)F)cc2)Oc2ccc(NC(=O)C3CCCCC3)cc2CC1=O", "cytotoxicity call": "inactive"}
{"smiles": "C[C@@H]1CN([C@H](C)CO)C(=O)c2cc(C#Cc3cccc(F)c3)cnc2O[C@H]1CN(C)CC1CCOCC1", "cytotoxicity call": "inactive"}
{"smiles": "C[C@@H]1CCCCO[C@H](CN(C)C(=O)c2ccncc2)[C@H](C)CN([C@H](C)CO)C(=O)c2cc(NS(=O)(=O)c3ccc(Cl)cc3)ccc2O1", "cytotoxicity call": "inactive"}
{"smiles": "C[C@H]1CN([C@@H](C)CO)C(=O)Cc2cc(NC(=O)Nc3ccccc3)ccc2O[C@H]1CN(C)S(C)(=O)=O", "cytotoxicity call": "inactive"}
{"smiles": "C[C@H]1CN([C@@H](C)CO)C(=O)c2cc(NC(=O)Nc3ccc(C(F)(F)F)cc3)ccc2O[C@@H]1CN(C)Cc1ccc(C(F)(F)F)cc1", "cytotoxicity call": "active"}
{"smiles": "Nc1ccn([C@H]2CC[C@@H](CO)O2)c(=O)n1", "cytotoxicity call": "inactive"}
{"smiles": "C[C@@H]1CCCCO[C@H](CN(C)S(C)(=O)=O)[C@@H](C)CN([C@H](C)CO)C(=O)c2cc(NS(=O)(=O)c3cccs3)ccc2O1", "cytotoxicity call": "inactive"}
{"smiles": "COc1ccccc1-c1cnc2c(c1)C(=O)N([C@H](C)CO)C[C@@H](C)[C@H](CN(C)C(=O)c1ccncc1)O2", "cytotoxicity call": "inactive"}
{"smiles": "C[C@@H]1CN([C@H](C)CO)C(=O)c2cc(NC(=O)Nc3cccc4ccccc34)ccc2O[C@@H]1CN(C)C(=O)Nc1ccc2c(c1)OCO2", "cytotoxicity call": "inactive"}
{"smiles": "COc1ccc(S(=O)(=O)Nc2ccc3c(c2)C(=O)N([C@@H](C)CO)C[C@@H](C)[C@H](CN(C)Cc2ccc(Cl)c(Cl)c2)OCCCC[C@@H](C)O3)cc1", "cytotoxicity call": "active"}
{"smiles": "C[C@@H]1CN([C@H](C)CO)C(=O)c2cc(NC(=O)CCCN(C)C)ccc2O[C@@H]1CN(C)C(=O)NC1CCCCC1", "cytotoxicity call": "inactive"}
{"smiles": "C[C@H]1CCCCO[C@H](CN(C)C(=O)Nc2ccccc2)[C@@H](C)CN([C@@H](C)CO)C(=O)c2cc(NC(=O)CCC(F)(F)F)ccc2O1", "cytotoxicity call": "inactive"}
{"smiles": "C[C@@H]1CN([C@H](C)CO)C(=O)c2cc(NC(=O)Nc3ccc(C(F)(F)F)cc3)ccc2O[C@@H]1CN(C)C(=O)NC1CCCCC1", "cytotoxicity call": "active"}
{"smiles": "Cc1ccc(C(=O)Nc2ccc(Oc3cc4cnn(C)c4cc3-c3cn[nH]c3)c(F)c2)c(=O)n1-c1ccc(F)cc1", "cytotoxicity call": "active"}
{"smiles": "C[C@@H]1CN([C@@H](C)CO)C(=O)c2cc(NS(=O)(=O)c3ccc(Cl)cc3)ccc2O[C@H]1CN(C)Cc1ccc(-c2ccccc2)cc1", "cytotoxicity call": "active"}
{"smiles": "C[C@H]1CCCCO[C@@H](CN(C)C(=O)Nc2ccccc2)[C@@H](C)CN([C@@H](C)CO)C(=O)c2cc(NC(=O)NC3CCCCC3)ccc2O1", "cytotoxicity call": "inactive"}
{"smiles": "C[C@H]1CN([C@@H](C)CO)S(=O)(=O)c2ccc(C#Cc3ccncc3)cc2O[C@H]1CN(C)C(=O)Nc1ccc2c(c1)OCO2", "cytotoxicity call": "inactive"}
{"smiles": "C=CC[C@@H](CC(=O)N(CCO)Cc1ccccc1)C(=O)N[C@@H](COC(=O)[C@H](CC=C)Cc1ccc(F)cc1)Cc1c[nH]c2ccccc12", "cytotoxicity call": "active"}
{"smiles": "Cc1ccc(S(=O)(=O)Nc2ccc3c(c2)C(=O)N([C@@H](C)CO)C[C@@H](C)[C@@H](CN(C)C(=O)c2ccccc2)OCCCC[C@H](C)O3)cc1", "cytotoxicity call": "inactive"}
{"smiles": "COc1ccc(NC(=O)N2C[C@H](O)COC[C@H]3O[C@H](CC(=O)NCc4ccccc4OC)CC[C@@H]32)cc1", "cytotoxicity call": "inactive"}
{"smiles": "CS(=O)(=O)CCNCc1ccc(-c2ccc3ncnc(Nc4ccc(OCc5cccc(F)c5)c(Cl)c4)c3c2)o1", "note": "[listing 2 of 2 here]", "cytotoxicity call": "active"}
{"smiles": "C[C@@H]1CCCCO[C@@H](CN(C)C(=O)Nc2ccccc2)[C@@H](C)CN([C@H](C)CO)C(=O)c2cc(NC(=O)c3ccccc3)ccc2O1", "cytotoxicity call": "inactive"}
{"smiles": "Cn1cnc(S(=O)(=O)N2C[C@@H](O)COC[C@H]3O[C@@H](CC(=O)NC4CCCC4)CC[C@@H]32)c1", "cytotoxicity call": "inactive"}
{"smiles": "C[C@H]1CN([C@@H](C)CO)C(=O)CCCn2cc(nn2)CO[C@@H]1CN(C)Cc1cccc2c1OCCCO2", "cytotoxicity call": "inactive"}
{"smiles": "CC(C)C[C@H](NP(=O)(O)O[C@H]1O[C@@H](C)[C@@H](O)[C@@H](O)[C@@H]1O)C(=O)N[C@H](Cc1c[nH]c2ccccc12)C(=O)O", "cytotoxicity call": "inactive"}
{"smiles": "COc1ccc2c3c([nH]c2c1)[C@@H](CO)N(Cc1ccc(cc1)Cl)C[C@]13CN(CCc2ccccc2)C1", "cytotoxicity call": "active"}
{"smiles": "COc1ccc(CN(C)C[C@H]2OCCCC[C@@H](C)Oc3ccc(NC(=O)Nc4cccc5ccccc45)cc3C(=O)N([C@@H](C)CO)C[C@H]2C)cc1", "cytotoxicity call": "active"}
{"smiles": "C[C@@H]1CN([C@@H](C)CO)C(=O)c2cccc(NC(=O)c3ccncc3)c2O[C@@H]1CN(C)S(=O)(=O)c1cccs1", "cytotoxicity call": "inactive"}
{"smiles": "COCCNC(=O)C[C@@H]1CC[C@H]2[C@@H](COc3ccc(NS(=O)(=O)c4ccc(Cl)cc4)cc3C(=O)N2C)O1", "cytotoxicity call": "inactive"}
{"smiles": "Cl.Nc1c2c(nc3ccccc13)CCCC2", "cytotoxicity call": "inactive"}
{"smiles": "C[C@@H]1CN([C@@H](C)CO)C(=O)c2cc(NC(=O)Nc3ccc(F)cc3)ccc2O[C@@H](C)CCCCO[C@H]1CN(C)C(=O)Cc1ccccc1", "cytotoxicity call": "inactive"}
{"smiles": "COc1ccc(S(=O)(=O)Nc2ccc3c(c2)C(=O)N([C@H](C)CO)C[C@H](C)[C@H](CN(C)Cc2ccccc2)OCCCC[C@H](C)O3)cc1", "cytotoxicity call": "inactive"}
{"smiles": "C[C@H](CO)N1C[C@H](C)[C@@H](CN(C)C(=O)Nc2ccc3c(c2)OCO3)Oc2ccc(NC(=O)c3ccncc3)cc2CC1=O", "cytotoxicity call": "inactive"}
{"smiles": "CCOC(=O)C1CCN(c2cn[nH]c(=O)n2)CC1", "cytotoxicity call": "inactive"}
{"smiles": "CO[C@H]1CN(C)C(=O)c2cc(NC(=O)c3ccccc3)ccc2OC[C@H](C)N(C(=O)CN(C)C)C[C@@H]1C", "cytotoxicity call": "inactive"}
